# According to PMC7862700, “An all-to-all approach to the identification of sequence-specific readers for epigenetic DNA modifications on cytosine”:
# What was measured:
# Experiment in all cases: DAPPL (digital affinity profiling via proximity ligation, sequencing); 10 mM Tris-HCl pH 7.5, 50 mM NaCl, 1 mM DTT, 4% glycerol, room temperature, 30 min; GST-TFs on glutathione beads, 16-mer random dsDNA library, 0.1% formaldehyde crosslink after washing; high values mean tight binding
# Conditions in all cases: protein: recombinant; tags: N-terminal GST; dsDNA, one strand shown
# FLI1 = biological target: T1, FLI1 (Homo sapiens, UniProt Q01543 1-452)
# T1 sequence: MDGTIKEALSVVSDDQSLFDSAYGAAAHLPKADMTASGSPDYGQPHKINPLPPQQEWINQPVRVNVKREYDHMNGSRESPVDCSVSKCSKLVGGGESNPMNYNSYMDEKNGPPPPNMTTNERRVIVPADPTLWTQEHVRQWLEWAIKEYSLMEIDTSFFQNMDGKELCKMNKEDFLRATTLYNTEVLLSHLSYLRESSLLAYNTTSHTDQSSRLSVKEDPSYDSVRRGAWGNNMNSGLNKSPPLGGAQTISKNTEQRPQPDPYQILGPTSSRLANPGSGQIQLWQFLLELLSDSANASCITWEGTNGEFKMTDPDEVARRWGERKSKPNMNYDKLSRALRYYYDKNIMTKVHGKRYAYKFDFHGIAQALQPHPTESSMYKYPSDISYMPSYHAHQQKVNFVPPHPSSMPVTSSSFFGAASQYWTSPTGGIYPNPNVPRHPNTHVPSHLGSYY
# Procedure, shortened: (§1)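 A tag-only sample was pooled with DNA-barcoded human transcription factors that had been expressed in yeast as GST fusions and captured on glutathione beads. The pools were incubated for 30 min at room temperature with 200 nmole of a random double-stranded 16-mer DNA library in Tris/NaCl/DTT/glycerol buffer, then washed, crosslinked with 0.1% formaldehyde, proximity-ligated (BsaI/T4 ligase, 1 h, 37 °C), PCR-amplified and sequenced on an Illumina NextSeq500. Binding signal is each hexamer's read frequency for a factor divided by its frequency for the tag-only sample.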
# ELK1 = biological target: T2, ELK1 (Homo sapiens, UniProt P19419 1-428)
# T2 sequence: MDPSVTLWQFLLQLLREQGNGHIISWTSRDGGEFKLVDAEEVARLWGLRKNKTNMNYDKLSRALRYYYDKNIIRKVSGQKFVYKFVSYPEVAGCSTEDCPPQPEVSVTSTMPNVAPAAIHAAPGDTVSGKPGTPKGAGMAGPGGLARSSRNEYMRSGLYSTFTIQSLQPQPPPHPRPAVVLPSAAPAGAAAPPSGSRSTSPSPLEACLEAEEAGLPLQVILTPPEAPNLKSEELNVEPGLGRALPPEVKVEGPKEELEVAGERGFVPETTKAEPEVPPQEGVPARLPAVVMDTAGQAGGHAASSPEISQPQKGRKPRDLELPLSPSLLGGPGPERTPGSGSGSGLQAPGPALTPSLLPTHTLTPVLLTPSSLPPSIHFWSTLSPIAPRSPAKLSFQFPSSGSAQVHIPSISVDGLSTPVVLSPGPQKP
# Procedure, shortened: as §1
# GABPA = biological target: T3, GABPA (Homo sapiens, UniProt Q06546 1-454)
# T3 sequence: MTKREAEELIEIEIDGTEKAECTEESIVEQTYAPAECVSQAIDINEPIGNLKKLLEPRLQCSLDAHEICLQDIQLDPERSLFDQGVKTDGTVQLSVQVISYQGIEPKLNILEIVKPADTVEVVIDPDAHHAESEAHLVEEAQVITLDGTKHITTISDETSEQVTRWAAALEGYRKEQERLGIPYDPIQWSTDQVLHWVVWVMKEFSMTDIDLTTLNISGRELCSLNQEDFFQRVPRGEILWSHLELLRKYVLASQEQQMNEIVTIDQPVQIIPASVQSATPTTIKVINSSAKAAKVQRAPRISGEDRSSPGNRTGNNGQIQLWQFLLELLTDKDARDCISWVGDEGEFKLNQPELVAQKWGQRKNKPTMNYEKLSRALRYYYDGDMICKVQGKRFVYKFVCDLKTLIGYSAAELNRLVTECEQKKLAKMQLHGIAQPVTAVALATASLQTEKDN
# Procedure, shortened: as §1
# ERG = biological target: T4, ERG (Homo sapiens, UniProt P11308 1-479)
# T4 sequence: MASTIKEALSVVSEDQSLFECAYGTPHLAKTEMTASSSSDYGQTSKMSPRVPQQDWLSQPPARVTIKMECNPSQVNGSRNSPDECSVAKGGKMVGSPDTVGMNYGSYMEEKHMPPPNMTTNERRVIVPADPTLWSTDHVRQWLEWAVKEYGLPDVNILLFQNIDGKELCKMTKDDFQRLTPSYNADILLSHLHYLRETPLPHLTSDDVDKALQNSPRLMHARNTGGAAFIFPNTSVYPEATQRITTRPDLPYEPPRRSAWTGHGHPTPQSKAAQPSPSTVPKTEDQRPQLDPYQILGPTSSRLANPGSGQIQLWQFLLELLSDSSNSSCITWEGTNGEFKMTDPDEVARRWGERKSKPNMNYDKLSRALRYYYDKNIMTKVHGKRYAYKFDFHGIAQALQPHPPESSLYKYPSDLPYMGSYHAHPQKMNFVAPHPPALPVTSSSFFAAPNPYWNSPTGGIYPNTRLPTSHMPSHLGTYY
# Procedure, shortened: as §1
# ELF1 = ELF1 (Homo sapiens, UniProt P32519 1-619)
# Procedure, shortened: as §1
# EHF = biological target: T5, EHF (Homo sapiens, UniProt Q9NZC4 1-300)
# T5 sequence: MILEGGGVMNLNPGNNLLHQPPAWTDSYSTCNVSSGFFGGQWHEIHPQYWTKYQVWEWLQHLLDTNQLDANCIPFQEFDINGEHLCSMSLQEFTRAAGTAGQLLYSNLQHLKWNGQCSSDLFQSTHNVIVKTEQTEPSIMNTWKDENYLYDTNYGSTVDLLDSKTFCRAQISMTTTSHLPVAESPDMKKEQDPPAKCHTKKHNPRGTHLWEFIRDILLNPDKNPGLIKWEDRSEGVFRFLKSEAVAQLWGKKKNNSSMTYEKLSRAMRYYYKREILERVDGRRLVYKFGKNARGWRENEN
# Procedure, shortened: as §1
# SPI1 = SPI1 (Homo sapiens, UniProt P17947 1-270)
# Procedure, shortened: as §1
# SPIB = SPIB (Homo sapiens, UniProt Q01892 1-262)
# Procedure, shortened: as §1
# ELK3 = biological target: T6, ELK3 (Homo sapiens, UniProt P41970 1-407)
# T6 sequence: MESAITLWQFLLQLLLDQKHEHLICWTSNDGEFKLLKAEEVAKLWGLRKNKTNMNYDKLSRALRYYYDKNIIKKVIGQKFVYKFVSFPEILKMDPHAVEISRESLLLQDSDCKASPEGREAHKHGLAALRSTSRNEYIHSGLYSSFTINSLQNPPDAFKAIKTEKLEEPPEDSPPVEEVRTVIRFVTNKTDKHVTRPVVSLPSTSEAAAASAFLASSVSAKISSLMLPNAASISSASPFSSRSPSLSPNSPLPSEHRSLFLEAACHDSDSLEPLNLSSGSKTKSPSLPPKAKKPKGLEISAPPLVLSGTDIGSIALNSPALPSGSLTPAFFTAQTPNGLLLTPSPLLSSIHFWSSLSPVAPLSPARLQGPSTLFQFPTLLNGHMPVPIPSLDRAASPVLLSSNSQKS
# Procedure, shortened: as §1
# Sequence of SPIB (Q01892 whole entry): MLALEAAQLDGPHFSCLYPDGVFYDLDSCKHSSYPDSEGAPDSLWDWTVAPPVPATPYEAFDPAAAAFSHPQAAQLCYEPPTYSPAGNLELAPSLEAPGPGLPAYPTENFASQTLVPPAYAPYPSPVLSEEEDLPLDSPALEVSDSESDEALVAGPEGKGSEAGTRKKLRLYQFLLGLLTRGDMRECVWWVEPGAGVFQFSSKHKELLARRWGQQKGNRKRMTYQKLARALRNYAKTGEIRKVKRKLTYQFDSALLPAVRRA
# Sequence of ELF1 (P32519 whole entry): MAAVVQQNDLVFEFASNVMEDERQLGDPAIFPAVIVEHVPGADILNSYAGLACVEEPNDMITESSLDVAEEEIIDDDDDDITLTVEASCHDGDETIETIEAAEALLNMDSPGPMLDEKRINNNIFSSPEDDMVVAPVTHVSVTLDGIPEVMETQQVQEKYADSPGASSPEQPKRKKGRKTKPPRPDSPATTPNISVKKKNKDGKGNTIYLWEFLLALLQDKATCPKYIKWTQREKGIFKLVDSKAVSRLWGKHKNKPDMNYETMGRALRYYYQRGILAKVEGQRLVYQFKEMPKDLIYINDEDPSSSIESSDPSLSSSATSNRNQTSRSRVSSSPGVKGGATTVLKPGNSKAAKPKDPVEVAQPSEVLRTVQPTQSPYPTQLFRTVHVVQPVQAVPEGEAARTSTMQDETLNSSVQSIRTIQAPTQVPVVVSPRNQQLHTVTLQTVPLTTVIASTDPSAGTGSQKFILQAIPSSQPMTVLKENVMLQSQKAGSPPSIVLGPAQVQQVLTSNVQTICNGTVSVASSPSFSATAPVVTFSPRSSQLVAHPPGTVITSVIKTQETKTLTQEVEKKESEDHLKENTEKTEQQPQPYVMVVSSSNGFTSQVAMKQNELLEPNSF
sequence,measurement,setting,value
AATAGT,binding signal,FLI1,"1.21 fold enrichment (6-mer frequency, TF over GST control)"
same,binding signal,ELK1,"1.2 fold enrichment (6-mer frequency, TF over GST control)"
same,binding signal,GABPA,"1.2 fold enrichment (6-mer frequency, TF over GST control)"
same,binding signal,ERG,"1.31 fold enrichment (6-mer frequency, TF over GST control)"
same,binding signal,ELF1,"1.19 fold enrichment (6-mer frequency, TF over GST control)"
same,binding signal,EHF,"1.23 fold enrichment (6-mer frequency, TF over GST control)"
same,binding signal,SPI1,"1.17 fold enrichment (6-mer frequency, TF over GST control)"
same,binding signal,SPIB,"1.22 fold enrichment (6-mer frequency, TF over GST control)"
same,binding signal,ELK3,"1.11 fold enrichment (6-mer frequency, TF over GST control)"
